Beta cell apopt – beta cell apoptosis inhibition | INS-1E cytokine-induced death, ATP luminescence, 48 h; percent of positive-control rescue, neutral wells zero | protection from apoptosis, % (test concentration not listed) | actives 0.8% (n = 300,000) | AID 435005;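 active = Every replicate reaches about 75%, or at least half do and their mean reaches it too, limit read from the data; inconclusive = At least half of replicates reach the limit but their mean does not; inactive = Under half of replicates reach the limit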;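 also: 0% = cytokine-treated negative control wells and 100% = positive control rescue; higher means more ATP so stronger rescue from cytokine killing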
Jurkat NFkB inh – inhibitors of the PMA/ionomycin-induced NF-kB reporter in Jurkat cells; PMA/ionomycin-induced NF-kB luciferase reporter, luminescence; inhibition, % at 4 µM; actives 0.53% (n = 330,000); in the data active = inhibition above about 50%
697 NFkB inh – lowers PMA/ionomycin-induced NF-kB signal in 697 B cells; inhibition, % at 4 µM; AID 435022; actives 0.33% (n = 330,000); 697 B-cell NF-kB luciferase reporter, 16 h; in the data active = inhibition above about 35%
Mdm2 MdmX PPI – human Mdm2/MdmX binding inhibition | actives 3% (n = 330,000) | AID 485346 | SaOS-2 split-luciferase Mdm2/MdmX complementation, luminescence | O15151+Q00987 | inhibition, % at 8 µM;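 active = inhibition of at least 50% at 8 µM in the primary screen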
NTR1 ag – agonists of human neurotensin receptor NTR1; P30989; actives 0.17% (n = 330,000); activation, % at 20 µM; NTR1-U2OS beta-arrestin-GFP spot imaging, agonist mode;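 active = activation at or above 40% of the spot to cytoplasm intensity ratio, with at least 20 cells analyzed; inconclusive = wells under 20 cells, flagged as cytotoxic or low count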;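 also: 0% = DMSO without peptide and 100% = 100 nM NTR1 peptide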
Bfl-1 A1 inh – inhibitors of the anti-apoptotic protein A1, read as caspase activation; MEF A1-2A-BIM cells, Caspase-Glo 3/7 luminescence, 3 h; percent of clofoctol response, vehicle zero; caspase activation, % (test concentration not listed); actives 0.066% (n = 330,000);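 active = over half of replicate activation scores above 10%, or exactly half above 10 with the replicate mean above 10; inconclusive = replicate mean below 10 yet half the replicates above 10; inactive = over half of replicates below 10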
Mdm2 MdmX conf – human Mdm2/MdmX binding inhibition, confirmed; shares compounds with Mdm2 MdmX PPI; luminescent assay; inhibition, % at 8 µM; actives 55% (n = 10,000); AID 489028; in the data active = inhibition above about 40%
FLuc counter – inhibits full-length luciferase, flagging false Mdm2/MdmX hits. shares compounds with Mdm2 MdmX PPI. SaOS-2 full-length luciferase counterscreen, luminescence. inhibition, % at 8 µM. actives 77% (n = 6,200). AID 504607;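 active = mean inhibition at 8 µM reaching about 37%, which flags the compound as non-specific, limit read from the data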;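 also: p53-null SaOS-2 cells with luciferase driven by a doxycycline-inducible promoter; compound on cells about two nights before reading with doxycycline added after day one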
An asterisk follows results filed as active; ? = inconclusive; nt = no result given. Only some compounds are listed: those with a hit (about 3.8% of all), similar ones and a draw of the others.

SMILES	Beta cell apopt	Jurkat NFkB inh	697 NFkB inh	Mdm2 MdmX PPI	NTR1 ag	Bfl-1 A1 inh	Mdm2 MdmX conf	others
CCOc1ccc(/C=C/C(=O)c2cc(Br)ccc(=O)c2O)cc1	2	nt	nt	nt	nt	1	nt
CCCn1c(SCC(=O)Nc2nc(-c3ccc(OC)cc3)cs2)nc2c1c(=O)n(C)c(=O)n2C	-2	15	-24	68*	2	0	13
COc1ccc(-c2ccc3c(=O)cc(-c4ccsc4)oc3c2)cn1	-1	-16	-14	79*	1	1	1
CCn1c2ccccc2c(=O)c2ccccc21	-2	-3	5	9	-1	0	nt
CC1CCc2nc(NC(=O)Cc3cccs3)sc2C1 (centres undefined)	0	-105	-101	-112	2	0	nt
COc1ccc(CN2CCN(CC(O)Cn3c4ccccc4c4ccccc43)CC2)cc1 (centres undefined)	15	-7	-9	66*	10	0	35	FLuc counter=79*
CC(C)(C)OC(=O)N[C@H]1C=C[C@@H](OC(=O)CC(=O)OCC(F)(F)F)C1	nt	nt	6	19	0	nt	nt
O=C(Nc1cccc2c1CCCC2)c1cc([N+](=O)[O-])ccc1Cl	7	49	-9	62*	4	1	21
O=C(Nc1ccc(S(=O)(=O)N2CCCC2)cc1)c1ccc(CN2CCOCC2)cc1	-6	35	-20	33	3	-1	nt
C=CCNC(=O)C1CCCN(S(=O)(=O)c2ccc(-n3cnnn3)cc2)C1 (centres undefined)	3	3	15	7	0	0	nt
CCOC(=O)c1sc(NC(=O)Nc2ccc(Cl)cc2)cc1C	89*	-22	-22	75*	10	1	86*	FLuc counter=55*
Cc1ccc(C(=O)N/N=C/c2cc(Br)ccc2O)cn1	69	9	-7	51*	2	-1	31
Cc1onc(-c2ccccc2Cl)c1C(=O)NCc1nnnn1-c1ccc(F)cc1	1	-5	5	-13	0	0	nt
Cn1cc([N+](=O)[O-])c(C(=O)Nc2ccc(C3CCCCC3)cc2)n1	-15	-62	-55	59*	7	-9	27	FLuc counter=154*
Cc1ccc(NC(=O)COC(=O)C2(CC(=O)NC(C)(C)C)CCCC2)cc1C	0	-7	8	0	3	1	nt
Cc1ccc(O)c(C(=O)c2cc(C#N)c(=O)n(-c3c(C)n(C)n(-c4ccccc4)c3=O)c2)c1	5	11	21	-21	0	1	nt
COc1ccccc1/C=C/C=N/n1c(-c2ccc(F)cc2)n[nH]c1=S	0	-12	-21	39	8	0	nt
COCCCn1c(=O)c2sccc2n2c(CCCC(=O)NCC3CCCO3)nnc12 (centres undefined)	-2	-13	3	-11	0	1	nt
C=C(C)CN=C1SC(C(=O)Nc2sc3c(c2C(=O)OC)CCC3)C(N)=C1C(N)=O (centres undefined)	0	-10	-37	0	20	-1	nt
Cc1ccc2c(c1)CCCN2S(=O)(=O)c1cccc(C(=O)Nc2ccccc2C(=O)O)c1	3	0	-95	54*	5	0	60*	FLuc counter=58*

Bioassay records: PubChem, several laboratories
